Bioassay records: PubChem BioAssay, The Scripps Research Institute Molecular Screening Center
A selection: hits, their analogues and other compounds. The true share with any hit is near 4.1%.
ssDAF12 agonist – S. stercoralis DAF-12 activation, primary screen; HEK293 ssDAF-12/GRIP1 lit1-tk-luc reporter, luminescence; % of 3 µM dafachronic acid response; hit rate 1% among 370,000; AID 652126; activation, % at 6.8 µM;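 active = activation above the mean over all tested compounds plus 3 SD, cut at about 0.9% in these data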;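 note: 0% = DMSO-only wells and 100% = 3 µM delta7-dafachronic acid wells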
DAX1 inh-1 – inhibitors of DAX1 repression of SF-1 activated StAR promoter. HEK293T StAR-luciferase reporter, SF-1/DAX-1 repression relief. AID 652010. inhibition, % at 6.8 µM. hit rate 1.1% among 370,000;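 active = inhibition above the mean over all tested compounds plus 3 SD, cut at about 3.6% in these data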;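 note: 0% = DAX-1 cells with DMSO and 100% = cells lacking DAX-1 with DMSO; higher inhibition means more luminescence from relief of DAX-1 repression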
DAX1 inh-2 – inhibits human nuclear receptor DAX1; P51843; HEK293 Gal4-DAX1 luciferase reporter, luminescence; inhibition, % at 6.75 µM; hit rate 0.99% among 340,000; AID 504766;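 active = inhibition above the mean over all tested compounds plus 3 SD, cut at about 4.2% in these data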;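 note: 0% = DAX1-transfected cells with DMSO and 100% = empty-vector control cells with DMSO; inhibition shows as a rise in luminescence from relieved DAX1 repression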
Target sequence (P51843 207-470 limits assumed): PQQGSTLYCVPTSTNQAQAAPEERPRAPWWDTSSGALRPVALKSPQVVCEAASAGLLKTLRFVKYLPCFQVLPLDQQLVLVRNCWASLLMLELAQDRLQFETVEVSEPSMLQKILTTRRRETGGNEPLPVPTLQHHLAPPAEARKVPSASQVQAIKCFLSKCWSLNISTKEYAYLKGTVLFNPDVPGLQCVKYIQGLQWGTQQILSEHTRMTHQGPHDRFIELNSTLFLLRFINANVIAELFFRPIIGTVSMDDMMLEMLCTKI
hcDAF-12 act – activators of H. contortus DAF-12 nuclear receptor; HEK293 hcDAF-12 lit1-tk-luc reporter, luminescence; 0% DMSO, 100% Δ7-dafachronic acid; hit rate 1.4% among 370,000; activation, % at 6.8 µM; AID 652067;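 active = activation above the mean of all tested compounds plus 3 SD, cut at about 5.5% in these data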;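 note: 100% = response to 3 µM Δ7-dafachronic acid high control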
hgDAF12 agonist – hgDAF-12 agonism, primary luciferase screen | HEK293 GAL4-hgDAF12 UAS-luciferase reporter, agonist luminescence; normalized to butyrate control | hit rate 1.8% among 370,000 | activation, % at 6.8 µM;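 active = activation above a cutoff set at the mean of all screened compounds plus 3 SD, cut at about 10% in these data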;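 note: 0% = DMSO wells and 100% = sodium butyrate wells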
An asterisk follows results filed as active; . = no result shown.

SMILES | ssDAF12 agonist | DAX1 inh-1 | DAX1 inh-2 | hcDAF-12 act | hgDAF12 agonist
COC(=O)Cn1c(C(O)c2ccccc2)nc2ccccc21 (stereo unspecified) | 1.7* | 0 | 3 | 2 | -1
CC(C=NN=C1C(=O)Nc2ccccc21)=Cc1ccccc1 | 0 | -2 | . | -1 | -2
COc1ccc2c(c1OC)C(=O)N(c1ccccn1)C2 | 1.3* | 2 | 1 | 5.8* | 13*
O=C(O)c1ccc2c(c1)SC1=NS(=O)(=O)CCN12 | -1 | 0 | 0 | -1 | 4
Cc1ccc(C(=O)N/N=C\c2ccccn2)cn1 | -2 | 0 | 2 | 0 | 1
Cc1nc(NC(=S)NC(=O)COc2ccc(Cl)cc2)ccc1Br | -1 | -1 | 6.0* | 0 | 2
CC1CCCC(NC(=O)CNC(=O)c2cccs2)C1C (stereo unspecified) | -1 | 1 | 5.2* | 0 | 1
C[C@H]1Cn2cnc(C(=O)N3CCN(c4ccccc4)CC3)c2C(=O)N1 | -1 | -1 | . | 0 | -2
CCCOCc1ccc(O)c2ncccc12 | -1 | 0 | 1 | 1 | 12*
Cc1cc(Nc2cccc([N+](=O)[O-])c2)cc(=O)n1-c1cccc([N+](=O)[O-])c1 | -1 | -1 | . | -2 | -4
O=C(C/C=N/OCc1ccc(Cl)cc1Cl)c1ccccc1 | -1 | 1 | 1 | 3 | 1
CCN(CC)CC(O)Cn1c(-c2cccc(Cl)c2)nc2cc(C)c(C)cc21 (stereo unspecified) | -1 | 1 | 4.2* | 2 | 2
O=C(NC1CCCCN(Cc2cccc(Cl)c2)C1=O)c1ccccn1 (stereo unspecified) | -1 | -1 | . | -3 | 1
O=C(Nc1cccc2nsnc12)c1ccc2c(c1)OCO2 | -1 | 1 | 1 | 2 | 8
O=[N+]([O-])CC(c1ccccc1)c1c[nH]c2ccccc12 (stereo unspecified) | 1.1* | 0 | . | 3 | 0
CN(C)c1ccc(Cl)cc1N | -1 | -1 | 5.3* | 0 | 0
NC(=O)c1ccccc1-c1noc(-c2ccccc2F)n1 | -1 | . | . | 0 | 9
Cc1csc(NC(=O)CSc2nnc(-c3ccccc3)o2)n1 | 1 | 4.3* | 0 | 5.7* | 6
CC(=O)Nc1sc2c(c1-c1nc3ccccc3s1)CCN(C(C)=O)C2 | 0 | . | . | 6.2* | 7
CC(C)(C)C(=O)OC12CCCN(C1)/C(=C/c1ccncc1)C2 (stereo unspecified) | -2 | -2 | . | -3 | 3
Cc1ccc(-c2c(NC(=O)c3cccc(C)c3)nc3ncccn23)cc1 | -1 | -1 | . | -2 | 8
O=C(Nc1ccccc1O)c1nc(Cl)ccc1Cl | 2.5* | 0 | 2 | 5.9* | 0
COCCNC(=O)CN(C(=O)Cn1nnc2ccccc21)c1ccc(C)cc1 | 0 | 1 | 4.5* | 1 | -3
Cn1cc(Br)c(C(=O)NNC(=O)Nc2ccccc2C(F)(F)F)n1 | -1 | 1 | 4.2* | 0 | 10
O=C(O)CN=C(NS(=O)(=O)c1ccc(Cl)cc1)c1ccc(F)cc1 | -1 | 0 | 6.0* | 0 | 0
SMILES | ssDAF12 agonist | DAX1 inh-1 | DAX1 inh-2 | hcDAF-12 act | hgDAF12 agonist
COc1ccc(OCCSc2nc3nc(C)cc(C)n3n2)cc1 | -2 | 0 | 2 | -1 | -4
O=C(CSc1nnc(Cc2cc(=O)[nH]c(=O)[nH]2)n1-c1ccc(F)cc1)N1CCCCC1 | 0 | 0 | 7.9* | -1 | 6
CCNC(=S)Nc1ccc(NC(=O)c2ccccc2O)cc1 | 1.6* | 0 | -2 | 2 | 0
Cc1ccc(NC(=O)C2CCCN(c3ncccn3)C2)cc1F (stereo unspecified) | 1 | 3 | 1 | 2 | 12*
O=C(Nc1ccc(F)cc1)OCc1cn(Cc2cc(F)ccc2F)nn1 | -1 | 1 | . | -1 | 1
Cc1cc(O)c(C(=O)c2ccccc2C(=O)O)cc1C | -1 | 0 | 1 | 6.4* | 0
C=CCn1c(O)c(N=NC(=O)OCC)c2ccccc21 | -1 | 0 | -1 | -2 | -3
O=C(O)c1ccc(-n2ncc3c2/C(=C/c2cccc([N+](=O)[O-])c2)CC3)cc1 | 0.9* | 0 | 0 | 4 | 0
N#Cc1c2c(c(Nc3ccc(F)cc3)n3c1nc1ccccc13)CCCC2 | -1 | -1 | 0 | -2 | 11*
CC(C)[C@H](N)C(=O)N[C@H](C(=O)N1CCC2CCN(S(=O)(=O)c3ccccc3)CC21)C(C)C (stereo partly specified) | -1 | 0 | . | -1 | 0
C=CCOc1ccc(/C=C2\SC(=S)N(N3CCOCC3)C2=O)cc1 | 0 | 2 | 1 | 5.7* | 10
CCc1ccc(C(=O)/C=C/c2cnn(C)c2C)s1 | -1 | 3 | 5.2* | 2 | 12*
CCCOc1ccc(C(=O)CCNc2cccc(Cl)c2)cc1 | 1.4* | 0 | 1 | -1 | 5
CN1CCCCC(NC(=O)c2ccccn2)C1=O (stereo unspecified) | -2 | 0 | . | 1 | 0
CC(=O)Oc1ccc(N2C(=O)[C@@H]3[C@H](C2=O)[C@H]2c4ccccc4C=NN2[C@@H]3C(C)=O)cc1 | -1 | 0 | 0 | 2 | 3
COc1ccc(NC(=O)COc2ccc(C)cc2)c([N+](=O)[O-])c1 | -1 | 0 | . | 0 | 3
N/C(=N\OC(=O)c1ccc(Cl)cc1)c1cccnc1 | 0 | 3 | 2 | 1 | 2
O=C(Cn1nnc(N2CCOCC2)n1)NN=Cc1ccccc1Cl | -1 | -1 | . | 0 | 2
O=C(N/N=C/c1ccc2c(c1)OCO2)c1ccc2c(c1)OCCO2 | -1 | 1 | 1 | 1 | 13*
Cc1cn2c(=O)c3ncn(C4OC(CO)C(O)C4O)c3n(C)c2n1 (stereo unspecified) | -2 | 0 | . | -2 | 0
N#Cc1ccc(NC(=O)OC2CC3CC2[C@H]2CCCCN2C3)cc1 (stereo partly specified) | 0 | 1 | . | -2 | -2
O=C(CSc1nnc(-c2ccccc2)n1-c1ccc(Cl)cc1)Nc1ccccc1-c1ccccc1 | -2 | -1 | . | -2 | -2
COc1ccc(NC(=O)Nc2cccc(OC)c2)cc1 | -1 | 2 | 0 | 2 | 7
Nc1cccc(N=[N+]([O-])c2cccc(N)c2)c1 | 0 | 1 | 0 | 0 | 11*
O=C(C(=O)N1CCC(CNS(=O)(=O)c2cccc(C(F)(F)F)c2)CC1)c1cc2ccccc2o1 | -1 | 0 | . | -1 | 0
COc1ccc(N(C)S(=O)(=O)c2cccc(C(=O)OCC(=O)c3c(N)n(C)c(=O)n(C)c3=O)c2)cc1 | 2.5* | -1 | -4 | -1 | 0
